Results published in PubChem BioAssay AID1159580 (chemical genetic matrix, 2015).
Where “and” joins values, the source holds several entries; their conditions need not be identical. Equal values may be shown once. In all, about 5,500 compounds went through this assay and about 2,000 (36%) were called active. Inconclusive results (about 18%) are left out. Cut-off read from the data, not from the text of the source: active = normalized growth mostly below about 0.91 (no sharp cut-off); inconclusive = no clear call, values can overlap the other calls; inactive = mostly above about 0.92. Some of the results follow.

Experiment: chemical genetic growth profiling, strain panel (AID 1159580);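 note: tested at 20 µM; growth read once vehicle control cultures reached saturation at 30 °C; 1 = growth at the plate median or of vehicle wells; lower values mean less growth of the strain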
Details: S. cerevisiae deletion strains, growth OD

Measured: normalized growth

Nc1ccccc1C(=O)CC(N)C(=O)O (stereo not drawn)
inactive: locus YAL021C, strain ccr4, hits give low values 1.01 | locus YAL026C, strain drs2, hits give low values 1.01 | locus YAL030W, strain snc1, hits give low values 0.992 | locus YBL061C, strain skt5, hits give low values 1 | locus YBR009C, strain hhf1, hits give low values 1.01 | locus YBR021W, strain FUR4, hits give low values 1.06 | locus YBR023C, strain chs3, hits give low values 1 | locus YBR171W, strain sec66, hits give low values 0.99 | locus YBR229C, strain ROT2, hits give low values 1.01 | locus YBR231C, strain swc5, hits give low values 0.97 | locus YBR279W, strain paf1, hits give low values 1.01 | locus YCL011C, strain gbp2, hits give low values 1.01 | locus YCL016C, strain dcc1, hits give low values 1 | locus YCL029C, strain bik1, hits give low values 0.968 | locus YCL069W, strain vba3, hits give low values 1.01 | locus YCR088W, strain abp1, hits give low values 0.989 | locus YDL005C, strain med2, hits give low values 0.989 | locus YDL035C, strain GPR1, hits give low values 1.01 | locus YDL040C, strain nat1, hits give low values 0.989 | locus YDL074C, strain BRE1, hits give low values 0.968 | locus YDL101C, strain DUN1, hits give low values 0.995 | locus YDL134C, strain PPH21, hits give low values 1.07 | locus YDL185W, strain tfp1, hits give low values 0.947 | locus YDL192W, strain arf1, hits give low values 0.984 | locus YDR001C, strain nth1, hits give low values 0.99 | locus YDR069C, strain doa4, hits give low values 0.984 | locus YDR101C, strain arx1, hits give low values 0.956 | locus YDR137W, strain rgp1, hits give low values 0.998 | locus YDR150W, strain NUM1, hits give low values 0.997 | locus YDR159W, strain sac3, hits give low values 0.981 | locus YDR162C, strain NBP2, hits give low values 1.01 | locus YDR195W, strain ref2 0.94 | locus YDR297W, strain sur2, hits give low values 0.994 | locus YDR318W, strain mcm21, hits give low values 1.01 | locus YDR334W, strain swr1, hits give low values 0.99 | locus YDR335W, strain msn5, hits give low values 1 | locus YDR388W, hits give low values 0.994 | locus YDR392W, strain spt3, hits give low values 0.907 | locus YDR502C, strain sam2, hits give low values 1 | locus YEL003W, strain gim4, hits give low values 1.01 | locus YEL037C, strain rad23, hits give low values 1 | locus YEL061C, strain CIN8 (second series), hits give low values 0.992 | locus YEL061C, strain CIN8, hits give low values 1 | locus YER015W, strain faa2, hits give low values 1.01 | locus YER016W, strain bim1, hits give low values 0.996 | locus YER110C, hits give low values 0.975 | locus YER111C, strain swi4, hits give low values 0.998 | locus YER155C, strain BEM2 (second series), hits give low values 0.939 | locus YER155C, strain BEM2, hits give low values 0.997 | locus YER167W, strain BCK2, hits give low values 1.01 | locus YFR010W, strain ubp6, hits give low values 1.01 | locus YGL078C, strain dbp3, hits give low values 0.989 | locus YGL086W, strain mad1, hits give low values 0.954 | locus YGL167C, strain pmr1, hits give low values 0.997 | locus YGL173C, strain kem1, hits give low values 1 | locus YGL227W, strain vid30, hits give low values 0.996 | locus YGL240W, strain doc1, hits give low values 0.941 | locus YGL248W, strain PDE1, hits give low values 1.01 | locus YGL253W, strain hxk2, hits give low values 1.03 | locus YGR078C, strain PAC10, hits give low values 0.998 | locus YGR135W, strain pre9, hits give low values 1 | locus YGR229C, strain SMI1, hits give low values 1.01 | locus YGR252W, strain gcn5, hits give low values 1.17 | locus YHR013C, strain ard1, hits give low values 0.998 | locus YHR027C, strain rpn1, hits give low values 0.984 | locus YHR030C, strain SLT2, hits give low values 0.989 and 1.03 | locus YHR079C, strain IRE1 (second series), hits give low values 0.992 | locus YHR079C, strain IRE1, hits give low values 1.05 | locus YHR094C, strain hxt1, hits give low values 0.995 | locus YHR129C, strain ARP1, hits give low values 1.01 | locus YHR142W, strain chs7, hits give low values 0.995 | locus YHR200W, strain rpn10, hits give low values 0.995 | locus YIL066C, strain RNR3, hits give low values 1 | locus YIL073C, strain SPO22, hits give low values 0.986 | locus YIL125W, strain kgd1, hits give low values 0.993 | locus YIR030C, strain dcg1, hits give low values 0.997 | locus YJL092W, strain hpr5, hits give low values 1.01 | locus YJL095W, strain BCK1 (second series), hits give low values 0.993 | locus YJL095W, strain BCK1, hits give low values 0.998 and 1.02 | locus YJL115W, strain asf1, hits give low values 0.985 | locus YJL129C, strain trk1, hits give low values 1.03 | locus YJL134W, strain LCB3, hits give low values 0.991 | locus YJL154C, strain vps35, hits give low values 0.991 | locus YJL164C, strain tpk1, hits give low values 1.03 | locus YJL166W, strain qcr8, hits give low values 0.991 | locus YJL168C, strain set2, hits give low values 0.985 | locus YJL187C, strain SWE1 (second series), hits give low values 0.992 | locus YJL187C, strain SWE1, hits give low values 1.02 | locus YJR043C, strain POL32, hits give low values 1.01 | locus YJR066W, strain TOR1, hits give low values 0.952 | locus YJR075W, strain HOC1, hits give low values 0.995 | locus YKL009W, strain mrt4, hits give low values 0.964 | locus YKL068W, hits give low values 0.975 | locus YKL085W, strain MDH1 (second series), hits give low values 0.983 | locus YKL085W, strain MDH1, hits give low values 0.983 | locus YKL160W, strain elf1, hits give low values 1.02 | locus YKL190W, strain CNB1, hits give low values 1.01 | locus YKR001C, strain vps1, hits give low values 0.959 | locus YKR026C, strain gcn3, hits give low values 0.992 | locus YKR091W, strain srl3, hits give low values 0.991 | locus YLL001W, strain dnm1, hits give low values 1 | locus YLL026W, hits give low values 0.994 | locus YLL041C, strain sdh2, hits give low values 0.998 | locus YLR027C, strain aat2, hits give low values 1.01 | locus YLR039C, strain RIC1, hits give low values 0.91 | locus YLR058C, strain SHM2, hits give low values 1.01 | locus YLR102C, strain apc9, hits give low values 0.984 | locus YLR113W, strain HOG1, hits give low values 1.02 | locus YLR221C, strain rsa3, hits give low values 0.987 | locus YLR258W, strain gsy2, hits give low values 1.01 | locus YLR262C, strain YPT6 (second series), hits give low values 1 | locus YLR262C, strain YPT6, hits give low values 0.896 | locus YLR268W, strain sec22, hits give low values 0.957 | locus YLR320W, strain mms22, hits give low values 0.983 | locus YLR330W, strain CHS5, hits give low values 0.989 | locus YLR342W, strain FKS1 (second series), hits give low values 1.02 | locus YLR342W, strain FKS1, hits give low values 0.992 | locus YLR357W, strain rsc2, hits give low values 0.984 | locus YLR370C, strain arc18, hits give low values 0.992 | locus YLR371W, strain rom2, hits give low values 0.984 | locus YLR384C, strain iki3, hits give low values 0.972 | locus YLR418C, strain cdc73, hits give low values 1.06 | locus YML016C, strain PPZ1, hits give low values 0.989 | locus YML032C, strain rad52, hits give low values 1.02 | locus YML120C, strain ndi1, hits give low values 1 | locus YML124C, strain tub3, hits give low values 0.994 | locus YMR058W, strain fet3, hits give low values 1 | locus YMR078C, strain ctf18, hits give low values 0.98 | locus YMR125W, strain sto1, hits give low values 1.02 | locus YMR129W, hits give low values 1 | locus YMR205C, strain PFK2, hits give low values 1.02 | locus YMR223W, strain ubp8, hits give low values 0.995 | locus YMR231W, strain pep5, hits give low values 0.996 | locus YMR263W, strain SAP30, hits give low values 0.995 | locus YMR307W, strain GAS1, hits give low values 1.16 | locus YNL067W, strain RPL9B, hits give low values 0.998 | locus YNL071W, strain lat1, hits give low values 1 | locus YNL153C, strain GIM3, hits give low values 0.988 | locus YNL183C, strain NPR1, hits give low values 0.965 | locus YNL209W, strain ssb2, hits give low values 1 | locus YNL233W, strain BNI4, hits give low values 0.993 | locus YNL248C, strain rpa49, hits give low values 0.914 | locus YNL250W, strain rad50, hits give low values 0.935 | locus YNL271C, strain bni1, hits give low values 0.984 | locus YNL298W, strain CLA4, hits give low values 0.991 | locus YNL307C, strain MCK1, hits give low values 0.982 | locus YNL322C, strain KRE1 (second series), hits give low values 1 | locus YNR049C, strain mso1, hits give low values 1.02 | locus YNR052C, strain pop2, hits give low values 1.02 | locus YOL006C, strain TOP1, hits give low values 0.831 | locus YOL012C, strain htz1 0.879 | locus YOL147C, strain pex11, hits give low values 0.991 | locus YOR001W, strain rrp6, hits give low values 0.972 | locus YOR061W, strain CKA2, hits give low values 0.992 | locus YOR069W, strain VPS5, hits give low values 0.993 | locus YOR070C, strain gyp1, hits give low values 1 | locus YOR080W, strain dia2, hits give low values 1 | locus YOR083W, strain WHI5, hits give low values 1.02 | locus YOR106W, strain vam3, hits give low values 1.02 | locus YOR136W, strain idh2, hits give low values 0.972 | locus YOR144C, strain elg1, hits give low values 0.996 | locus YOR184W, strain ser1, hits give low values 0.978 | locus YOR231W, strain MKK1, hits give low values 1.04 | locus YOR265W, strain rbl2, hits give low values 1 | locus YOR270C, strain vph1, hits give low values 1.04 | locus YOR290C, strain snf2, hits give low values 0.994 | locus YOR316C, strain cot1, hits give low values 0.994 | locus YPL051W, strain arl3, hits give low values 1 | locus YPL078C, strain atp4, hits give low values 1.01 | locus YPL106C, strain sse1, hits give low values 0.966 | locus YPL240C, strain hsp82, hits give low values 0.992 | locus YPL241C, strain CIN2, hits give low values 1.01 | locus YPL256C, strain CLN2, hits give low values 1.04 | locus YPR119W, strain clb2, hits give low values 0.985 | locus YPR141C, strain kar3, hits give low values 0.992 | locus YPR163C, strain tif3, hits give low values 0.986 | locus YPR167C, strain met16, hits give low values 0.996 | strain wtn01, hits give low values 0.94
